Some test systems named below: NCI-H23 lung; NCI-H226 lung; NCI-H322M lung; HOP-62 NSCLC; NCI-H460 lung; HOP-92 NSCLC; NCI-H522 lung; A549/ATCC NSCLC; 786-0 renal; COLO 205 colon; DU-145 prostate; K-562 leukemia; MALME-3M melanoma; MDA-MB-231 breast; RXF 393 renal; SF-268 CNS; SF-295 CNS; SF-539 CNS; UACC-257 melanoma; M14 melanoma.
Common to all, as to test: NCI-60 one-dose screen, 48 h (100 = growth as untreated, 0 = no growth, -100 = all killed)
Common to all, as to settings: 10 µM unless noted

Compounds without any hit were thinned out: in the full panel of roughly 83,000, 20% have a hit.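 Values shown are percent growth following 48 h exposure of cells in 96-well plates to a single concentration of compound; below 10 was considered active.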 A number with no mark means an inactive call. The source made the active and inactive calls.

With `CC(/C=C1\SC(=S)N(CC(=O)NC(Cc2c[nH]c3ccccc23)C(=O)O)C1=O)=C\c1ccccc1` (stereo not given), the growth in the experiment with NCI-H23 lung was 99.9%; in the experiment with NCI-H226 lung, 102%; with NCI-H322M lung it was 102%; with HOP-62 NSCLC it was 96.3%; in the experiment with NCI-H460 lung, 103%; in the experiment on HOP-92 NSCLC, 106%. Also, the growth with NCI-H522 lung is 93.3%; in the experiment on A549/ATCC NSCLC, 103%; in the experiment on 786-0 renal, 102%; in the experiment with COLO 205 colon, 116%; in the experiment on DU-145 prostate, 112%; in the experiment on K-562 leukemia it was 107%. For the same compound, the growth in the experiment on MALME-3M melanoma was 107%; in the experiment on MDA-MB-231 breast it was 104%; with RXF 393 renal, 106%; in the experiment on SF-268 CNS, 92.8%; in the experiment with SF-295 CNS, 104%; with SF-539 CNS, 104%. In addition, the results for the growth in the experiment with UACC-257 melanoma and in the experiment on M14 melanoma were 100% and 103%, respectively.

On to `COc1ccc2c(c1)c(-c1nonc1-c1cn(C)c3ccc(OC)cc13)cn2C`, for which the growth was 59.2% in the experiment with NCI-H23 lung; 75.1% in the experiment with NCI-H226 lung; 71.1% in the experiment on NCI-H322M lung; 32.4% with HOP-62 NSCLC; 12.6% with NCI-H460 lung; 55.6% in the experiment on HOP-92 NSCLC. In addition, the growth was 18.5% in the experiment with NCI-H522 lung; 39.2% in the experiment with A549/ATCC NSCLC; 54.5% in the experiment on 786-0 renal; 32.9% with COLO 205 colon; 70.9% in the experiment on DU-145 prostate; 13% with K-562 leukemia. The growth was 41.7% with MALME-3M melanoma; 49.5% in the experiment on MDA-MB-231 breast; 70.9% in the experiment with RXF 393 renal; 54.2% in the experiment on SF-268 CNS; 30.4% in the experiment with SF-295 CNS; 33.9% with SF-539 CNS. In addition, the values for the growth in the experiment on UACC-257 melanoma and in the experiment with M14 melanoma were 62.4% and 16.6%, respectively.

For the compound `Cc1ccc(O)c(NC(=O)c2ccc(CNc3ccnc(C(F)(F)F)c3)cc2)c1`, the growth in the experiment on NCI-H23 lung is 81.1%; in the experiment with NCI-H226 lung, 74%; in the experiment on NCI-H322M lung, 65.3%; in the experiment with HOP-62 NSCLC it was 56%; with NCI-H460 lung it was 18.8%; in the experiment with HOP-92 NSCLC, 92.1%. Also, the growth was 67.6% in the experiment with NCI-H522 lung; 53% with A549/ATCC NSCLC; 48.8% with 786-0 renal; 152% in the experiment with COLO 205 colon; 107% in the experiment with DU-145 prostate; 24.2% in the experiment with K-562 leukemia. Besides, the growth with MALME-3M melanoma was 59.9%; with MDA-MB-231 breast, 48.9%; in the experiment on RXF 393 renal, 92%; in the experiment with SF-268 CNS, 79.9%; in the experiment with SF-295 CNS, 17.2%; with SF-539 CNS, 35.1%. For the same compound, the growth in the experiment on UACC-257 melanoma was 71.3%; in the experiment on M14 melanoma it was 49.2%.

Turning to `COc1ccc(NC(=O)c2sc3nc4c(cc3c2N)CCCC4)cc1`, the growth was 28% with NCI-H23 lung; 50.6% in the experiment with NCI-H226 lung; 53.1% with NCI-H322M lung; 34.5% in the experiment with HOP-62 NSCLC; 18.7% in the experiment on NCI-H460 lung; 47.3% with HOP-92 NSCLC. Also, the growth was -20.7% (active) in the experiment with NCI-H522 lung; 30% in the experiment on A549/ATCC NSCLC; 38.6% in the experiment on 786-0 renal; 14% in the experiment on COLO 205 colon; 11.5% in the experiment with DU-145 prostate; 6.99% (active) in the experiment on K-562 leukemia. Besides, the growth in the experiment on MALME-3M melanoma is 54.8%; in the experiment with MDA-MB-231 breast it was 49.2%; in the experiment with RXF 393 renal, -4.44% (active); in the experiment on SF-268 CNS, 58.8%; in the experiment with SF-295 CNS, 8.64% (active); in the experiment on SF-539 CNS, 3.47% (active). For the same compound, the growth was 53% in the experiment on UACC-257 melanoma and 18.3% with M14 melanoma.

`C=CC1(C)C(O[Si](C)(C)C(C)(C)C)CC2C3OC(=O)NC31c1cccc3c1[C@H](C(=O)N3C)C2(C)C` (stereo not given in full): the growth in the experiment on NCI-H23 lung was 59.7%; in the experiment with NCI-H226 lung it was 66.7%; with NCI-H322M lung, 78.3%; with HOP-62 NSCLC, 85.5%; in the experiment with NCI-H460 lung it was 44.7%; in the experiment with HOP-92 NSCLC, 29.4%. Also, the growth with NCI-H522 lung was 44.1%; in the experiment on A549/ATCC NSCLC, 41.7%; in the experiment on 786-0 renal, 73.6%; in the experiment with COLO 205 colon, 40.8%; with DU-145 prostate, 76.2%; in the experiment with K-562 leukemia, 34%. The growth with MALME-3M melanoma is 64%; in the experiment with MDA-MB-231 breast it was 43.3%; in the experiment on RXF 393 renal, 68.6%; in the experiment with SF-268 CNS, 73.6%; in the experiment with SF-295 CNS, 46.9%; in the experiment on SF-539 CNS, 65.4%. For the same compound, the growth with UACC-257 melanoma was 33.1%; in the experiment with M14 melanoma, 48.5%.

On to `Cc1ccc(-c2nc(C(Cl)Cl)nc3cc(C)nn23)cc1`, for which the growth was -18.4% (active) in the experiment with NCI-H23 lung; 70.2% with NCI-H226 lung; -24.9% (active) in the experiment with NCI-H322M lung; 7.49% (active) in the experiment on HOP-62 NSCLC; -64.8% (active) in the experiment with NCI-H460 lung; 35% in the experiment on HOP-92 NSCLC. The growth with NCI-H522 lung is 4.52% (active); in the experiment on A549/ATCC NSCLC, -4.14% (active); with 786-0 renal it was 81.8%; with COLO 205 colon it was -36.6% (active); in the experiment on DU-145 prostate, -12.6% (active); in the experiment on K-562 leukemia, 11.2%. Further, the growth in the experiment on MALME-3M melanoma is -12.2% (active); in the experiment with MDA-MB-231 breast, 8.58% (active); with RXF 393 renal, -66% (active); in the experiment with SF-268 CNS it was 21.4%; in the experiment on SF-295 CNS, 17.8%; in the experiment with SF-539 CNS it was 35.1%. Also, the growth was 55.8% in the experiment on UACC-257 melanoma and -9.67% (active) in the experiment on M14 melanoma.

As to `CC[C@@H](c1ccc2cc(OC)ccc2c1)C(C)(C)C(=O)F`, the growth was 93.4% in the experiment on NCI-H23 lung; 103% in the experiment with NCI-H226 lung; 124% in the experiment on NCI-H322M lung; 90.8% in the experiment with HOP-62 NSCLC; 106% in the experiment on NCI-H460 lung; 95.1% in the experiment on HOP-92 NSCLC. Besides, the growth in the experiment on NCI-H522 lung is 104%; in the experiment on A549/ATCC NSCLC, 92.5%; in the experiment on 786-0 renal, 109%; with COLO 205 colon it was 90.2%; in the experiment on DU-145 prostate it was 104%; in the experiment on K-562 leukemia, 104%. The growth in the experiment on MALME-3M melanoma was 97.1%; with MDA-MB-231 breast, 106%; with RXF 393 renal, 98.6%; in the experiment on SF-268 CNS, 113%; in the experiment on SF-295 CNS, 98.7%; with SF-539 CNS, 103%. Besides, the growth with UACC-257 melanoma is -0.544% (active); with M14 melanoma, 99.2%.
